Assay outcomes deposited in PubChem by National Center for Advancing Translational Sciences (NCATS).
ATXN viability: cell viability loss in ATXN counter-screen | S2 cells (HEK-293 line with an ATXN2-luciferase reporter) viability, CellTiter-Fluor protease fluorescence, 24 h | Potency, µM (top dose mostly 56.7 µM), hits mostly cytotoxic | 400,000 compounds, 0.49% hits; note: nearly all actives have a fitted effect of over 40% in size
TGFb inhibitor: blocks TGF-b signaling; HepG2 CAGA-GFP TGF-b/SMAD3 reporter, GFP fluorescence, 18 h; TGF-beta stimulated, 500 pg/mL final; 410,000 compounds, 1.2% hits; Potency, µM (doses to about 46.1 µM), most hits filed as inhibitors; note: nearly all actives have a fitted effect of over 65% in size
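Inhibition was scored as loss of TGF-beta-induced (500 pg/mL final, 18 hours, 37 degrees C) GFP in HEPG2 cells carrying a CAGA-GFP reporter, in DMEM with 1% FBS. Well GFP was summed per cell; Activity was normalised to unstimulated and stimulated DMSO wells, then concentration-response fitting.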
HT1080-NT tox: kills 2HG-producing HT-1080-NT fibrosarcoma cells; HT-1080-NT fibrosarcoma viability, CellTiter-Glo ATP luminescence, 48 h; Potency, µM (titrated, usually from 46.1 µM), hits mostly cytotoxic; 360,000 compounds, 1.6% hits; AID 686970;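 note: NT is the 2HG producing partner of a matched IDH1 knockdown line; nearly all actives have a fitted effect of over 55% in size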
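Read-out is CellTiter-Glo luminescence after 10 minutes at room temperature, following 48 hours' compound treatment of HT-1080-NT cells (750 cells/well, RPMI, 5% FBS, 37 degrees C).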
HT1080 IDH1KD tx: HT-1080 IDH1 knockdown cell toxicity (counter line). Potency, µM (series often up to 46.1 µM), usual class: cytotoxic. AID 686971. HT-1080 IDH1 knockdown viability, ATP luminescence, 48 h. 360,000 compounds, 2% hits
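CellTiter-Glo luminescence after 48 h compound exposure at 37 degrees C of IDH1-knockdown HT-1080 cells in 5% FBS RPMI. %Activity scaled between DMSO wells and cell-free media wells, with curves fitted and assigned curve classes.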
HepG2 tox: counter-screen for TGF-b inhibitors: cytotoxicity in HepG2 cells; HepG2 CAGA-GFP viability, ATP luminescence, 18 h; 410,000 compounds, 0.76% hits; AID 588856; Potency, µM (series often up to 46.1 µM), actives largely listed as cytotoxic
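HepG2 CAGA-GFP cells (1000/well, DMEM with 1% FBS) received compound, then TGF-beta at 500 pg/mL final, and were incubated 18 hours at 37 degrees C. Viability was read by CellTiter-Glo luminescence. Media-only wells were set as complete cell-killing and DMSO as no toxicity.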
ATXN2 expr inh: ATXN2 expression inhibition; HEK-293 ATXN2-luciferase reporter, luminescence, 24 h; Potency, µM (highest dose often 57 µM), usual class: inhibitors; 360,000 compounds, 0.72% hits; AID 1745845; note: nearly all actives have a fitted effect of over 55% in size
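qHTS (up to 57 uM final) was run with 24 h compound exposure of reporter cells at 37 °C. Each well was multiplexed: SteadyGlo luminescence measured ATXN2-luciferase expression after a fluorogenic Gly-Phe-AFC viability readout (25 uM final).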
Hits are given with their value; 0 = inactive; ? = inconclusive; - = not tested or not shown; [ ] = another dose, or the depositor's remark. Hits are enriched below; roughly 3.9% of the tested compounds scored in any of these assays. Calls come from the whole dose curve; as a rule, active = well fitted curve in the direction sought with a large enough effect; inconclusive = small, poorly fitted or top-dose-only effect, or another doubt; inactive = no such curve, though single readings can be large; an effect the other way counts as inactive or inconclusive.

SMILES	ATXN viability	TGFb inhibitor	HT1080-NT tox	HT1080 IDH1KD tx	HepG2 tox	ATXN2 expr inh
CCN(C[C@H]1N[C@@](C)(C(=O)OC)[C@H]2C(=O)N(Cc3ccccc3)C(=O)[C@@H]12)C(=O)Nc1ccc(Cl)cc1	?	0	0	0	0	0
C[C@H]1CN([C@@H](C)CO)C(=O)c2cccc(NC(=O)Nc3ccc(C(F)(F)F)cc3)c2O[C@@H]1CN(C)C(=O)Nc1ccc(F)cc1	13µM	?	?	?	0	20µM
COC(=O)c1ccc(OC)c(Cn2c(=O)n(-c3cccc(Cl)c3)c(=O)c3c4c(sc32)CN(C(C)=O)CC4)c1	0	?	-	-	0	0
CCOc1ccc(-n2c(SCC(=O)Nc3ccc(Br)cc3)nc3n[nH]c(C)c3c2=N)cc1	?	?	15µM	16µM	0	?
O=C1OC(c2cccs2)=N/C1=C\c1ccc(-c2cccc(Cl)c2)o1	0	0	0	0	0	0
Cc1ccc(NC(/C=C/N(C)C)=C/C(=O)C(F)(F)F)c(C)c1	0	20µM	0	0	0	0
COc1ccc(CCNC(=O)COc2ccc(S(=O)(=O)NC(C)C)cc2Cl)cc1OC	0	0	?	11µM	0	0
CCOC(=O)C1=C(C)c2ccccc2OC1(CC)C(=O)OCC (configuration not stated)	0	0	0	0	0	0
CCc1ccc2occ(CC(=O)Nc3c(C(=O)Nc4ccc(C)cc4)oc4ccccc34)c2c1	0	0	-	-	16µM	0
O=S(=O)(Nc1ccc(Br)cc1)c1cccc2nonc12	0	0	0	0	0	0
COc1ccc(CC(=O)N2CCc3cc(OC)c(OC)cc3C2COc2ccc(OC)cc2)cc1 (configuration not stated)	0	0	-	-	0	0
CCC1(C2CCN(C(=O)c3ccc(C)cc3C)CC2)NC(=O)N(CCc2scnc2C)C1=O (configuration not stated)	0	-	-	-	-	-
COc1cc(=O)n2c(c1C(=O)N(C)Cc1nonc1C)CCN(Cc1ccccc1F)CC2	0	-	-	-	-	-
CCc1ccc(/C=C/C(=O)c2c(C)cc(C)[nH]c2=O)cc1	?	?	14.6µM	23.1µM	0	?
Cc1ccc(S(=O)(=O)C2(C(=O)Nc3ccc(Cl)c(C(F)(F)F)c3)CC2)cc1	?	11µM	-	-	0	0
Cc1ccc(C(=O)N(Cc2cc3cccc(C)c3nc2N2CCC(O)CC2)C2CC2)cc1	0	-	-	-	-	-
COc1ccc(C(CC(=O)c2ccc(C)cc2)C(C#N)C#N)cc1OC (configuration not stated)	29.9µM	?	20.6µM	23.1µM	0	?
CCN(CC)c1ccc(/C=N/NC(=O)c2cnccn2)cc1	0	0	5.17µM	3.66µM	0	0[11.3 µM]
CC(=O)Nc1ccc(S(=O)(=O)NC2=C(N3CCN(c4ccc(F)cc4)CC3)C(=O)c3ccccc3C2=O)cc1	?	11µM	?	?	0	0
COc1ccccc1NC(=O)CSc1oc(-c2ccccc2)nc1S(=O)(=O)c1ccccc1	0	0	-	-	0	0
CCOCCC(=O)Nc1ccc2c(c1)c(=O)n(C)n2C/C=C/c1ccccc1	?	0	?	4.1µM	0	0
Fc1ccc(-c2cc(-c3ccc(F)cc3)c3c(n2)-c2cc(F)ccc2OC3)cc1	0	0	-	-	0	0
COc1cc(NC(=O)c2cc(Cl)ccc2Cl)ccc1NC(=O)c1cc2ccccc2o1	-	0	-	-	0	32µM
CCN1CCN(c2cc(C(C)(C)C)nc3c(-c4ccccc4)c(C)nn23)CC1	?	0	?	13µM	0	0
NC1=NC(=Nc2cccc(Cl)c2)c2ccccc21	0	0	0	0	0	?
SMILES	ATXN viability	TGFb inhibitor	HT1080-NT tox	HT1080 IDH1KD tx	HepG2 tox	ATXN2 expr inh
O=C(c1ccc(F)cc1)N1CCC(C(=O)N(Cc2ccccc2)c2ccccc2)CC1	0	0	0	0	0	-
CC(NC(=O)/C(C#N)=C/c1ccc([N+](=O)[O-])o1)c1ccccc1 (configuration not stated)	?	?	0	6.51µM	0	?
COc1ccc(OCc2ccc(-c3nc(C#N)c(NCc4cccnc4)o3)o2)cc1	0	0	-	-	0	0
CN(Cc1ccccc1)C1=CC(=[N+]2CCCC2)CC(C)(C)C1	0	?	?	?	0	?
NNC(=O)CSc1cccc2cccnc12	0	0	0	0	0	0
CSc1nc(SCC(=O)NC(c2ccccc2)c2ccccc2)c2c3c(sc2n1)CN(C)CC3	28µM	0	0	?	0	20µM
COc1cccc(CN2C(=O)NC(C)(C3CCN(Cc4cccc(O)c4)CC3)C2=O)c1OC (configuration not stated)	0	-	-	-	-	-
Clc1ccccc1Cn1nnc2c(N3CCCC3)ncnc21	0	0	?	20µM	0	0
